# Screening results as filed in PubChem BioAssay.
# UBC9 SUMO inh: blocks human SUMOylation mediated by UBC9. P63279. HTRF SUMOylation assay, SAE1/SAE2 + UBC9, in vitro. inhibition, % at 35 µM. 290,000 tested, 0.36% active. AID 2006; in the data active means inhibition above about 50%, passing the limit was not always enough
# NSD2 HMT inh: NSD2 (human) methyltransferase inhibition; O96028; NSD2 peptide methylation, AlphaScreen, 120 min; inhibition, % at 12.5 µM; 310,000 tested, 0.54% active; AID 743445; in the data active means inhibition above about 50%
# CASP6 VEID inh: caspase-6 (human) enzyme inhibition. P55212. purified caspase-6, Z-VEID-R110 cleavage fluorescence. inhibition, % at 12.5 µM. 350,000 tested, 0.53% active. AID 686996;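 active means mean inhibition across replicates at least about 35%, with every replicate also reaching that limit, limit read from the data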;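 further: 0% = median of neutral control wells and 100% = no fluorescence left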
# Target sequence (P55212 24-179 limits assumed): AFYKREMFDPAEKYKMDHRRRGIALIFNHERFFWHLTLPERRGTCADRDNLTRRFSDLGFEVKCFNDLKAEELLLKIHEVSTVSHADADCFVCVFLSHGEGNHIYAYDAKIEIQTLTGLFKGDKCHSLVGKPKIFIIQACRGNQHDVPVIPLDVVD
# Target sequence (P55212 194-293 limits assumed): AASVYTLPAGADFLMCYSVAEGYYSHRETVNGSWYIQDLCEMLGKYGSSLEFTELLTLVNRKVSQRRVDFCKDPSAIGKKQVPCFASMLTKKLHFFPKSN
# SIRT5 block: inhibitors of human sirtuin-5 desuccinylase; Q9NXA8; Purified SirT5, succinyl-peptide AMC, trypsin-coupled fluorescence; inhibition, % at 15 µM; 330,000 tested, 1.1% active; AID 652115; in the data active means inhibition above about 15%
# Target sequence (Q9NXA8 whole entry, looked up): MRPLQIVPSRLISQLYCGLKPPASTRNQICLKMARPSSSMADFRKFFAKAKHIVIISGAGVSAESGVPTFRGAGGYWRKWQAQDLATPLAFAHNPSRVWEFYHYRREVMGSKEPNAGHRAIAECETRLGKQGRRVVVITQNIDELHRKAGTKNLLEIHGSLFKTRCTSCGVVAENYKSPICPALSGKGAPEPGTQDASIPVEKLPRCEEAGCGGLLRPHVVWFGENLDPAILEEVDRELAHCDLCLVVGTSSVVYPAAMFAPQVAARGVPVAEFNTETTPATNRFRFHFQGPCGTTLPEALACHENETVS
# The depositor's hits bear a star; · = no result given. An excerpt weighted towards active compounds, which were near 1.6% of everything screened.
SMILES,UBC9 SUMO inh,NSD2 HMT inh,CASP6 VEID inh,SIRT5 block
CN1C(=O)c2cc(NC(=O)c3cccs3)ccc2OC[C@H]2O[C@H](CC(=O)N3CCOCC3)CC[C@@H]21,·,·,4.0,16.7*
COc1ccc(CC(=O)NCC2CCCN(Cc3cc(OC)cc(OC)c3)C2)cc1 (configuration not stated),0.2,-1.0,-2.4,-0.4
Cc1noc(C)c1S(=O)(=O)Nc1ccc2c(c1)C(=O)N([C@H](C)CO)C[C@@H](C)[C@@H](CN(C)Cc1ccc(C(F)(F)F)cc1)OCCCC[C@@H](C)O2,·,·,-2.5,24.2*
COc1ccc(S(=O)(=O)N(C)C[C@H]2Oc3cc(C#CC4CC4)ccc3S(=O)(=O)N([C@@H](C)CO)C[C@@H]2C)cc1,·,·,-0.9,21.8*
C[C@@H]1CN([C@H](C)CO)C(=O)c2cc(NS(=O)(=O)c3ccc(F)cc3)ccc2O[C@@H]1CN(C)Cc1ccc(-c2ccccc2)cc1,·,·,3.4,15.9*
CCOc1ccc(NC(=O)CN2C(=O)S/C(=C/c3cccn3C)C2=O)cc1,37.0,-6.0,0.6,111.9*
O=C(N/N=C/C1CC=CCC1)c1ccc(Cl)cc1O (configuration not stated),-6.6,-0.5,62.3*,-3.9
Cc1ccc(N(C(=O)c2csnn2)C(C(=O)NC2CCCCC2)c2ccco2)cc1 (configuration not stated),-6.0,0.6,-0.3,79.1*
O=C(C[C@H]1C[C@H]2c3cc(NC(=O)NC4CCCC4)ccc3O[C@H]2[C@@H](CO)O1)NCc1ccc2c(c1)OCO2,·,·,3.7,5.8
OC[C@@H]1[C@H](c2ccccc2)C2(CN(Cc3nccs3)C2)N1Cc1cccnc1,·,·,1.4,19.7*
C[C@H]1CN([C@@H](C)CO)C(=O)c2cccc(NC(=O)c3ccc(-c4nccs4)cc3)c2O[C@H]1CN(C)S(C)(=O)=O,·,·,-0.6,16.7*
COc1ccccc1C#Cc1ccc([C@@H]2[C@@H](CO)N3CCCCN(C(=O)C4CC4)C[C@@H]23)cc1,·,·,0.7,8.7
O=c1c2cc(N3CCOCC3)ccc2[nH]c(=S)n1Cc1ccccc1Cl,12.2,-4.2,5.0,0.1
Cc1ccc(S(=O)(=O)CC(=O)Nc2ccc3nc(C)sc3c2)cc1,11.9,7.3,1.9,23.6*
Cc1cccc(-c2ccc([C@H]3[C@H]4CN(S(=O)(=O)c5cccc(F)c5)CC(=O)N4[C@H]3CO)cc2)c1,·,·,-0.8,19.1*
CCC(=O)N1[C@H](CO)[C@H](c2ccccc2)C12CN(Cc1nccs1)C2,·,·,2.1,-0.7
Cc1ccc(S(=O)(=O)NC(C(=O)N2CCOCCOCCOCC2)C(C)C)cc1 (configuration not stated),18.5,-1.7,0.3,0.0
COc1cc(C=c2c3ccccc3n3c2cc(-c2ccccc2)[n+]3C)cc(OC)c1OC,·,·,96.3*,-0.3
CO[C@@H]1CN(C)C(=O)c2cc(NC(=O)NC(C)C)ccc2OC[C@@H](C)N(C(=O)CC2CC2)C[C@H]1C,·,·,-0.7,0.4
Cc1c(NS(=O)(=O)c2cc(C(=O)NCCN(C)C)ccc2Cl)c(=O)n(-c2ccccc2)n1C,11.0,-0.7,42.3*,-2.0
N=c1c2cn[nH]c2nc(SCC(=O)c2ccc(Br)cc2)n1-c1ccc(Br)cc1,54.2*,-5.9,3.9,-1.1
COc1ccc([N+](=O)[O-])cc1NC(=O)CCN1CCN(C)CC1,-0.8,1.2,-10.4,-0.2
C[C@H]1CCCCO[C@@H](CN(C)C(=O)NC2CCCCC2)[C@@H](C)CN([C@@H](C)CO)C(=O)c2cc(NC(=O)c3ccncc3)ccc2O1,·,·,-4.8,2.0
NCC[C@@H]1CC[C@H](NC(=O)c2ccccc2F)[C@@H](CO)O1,·,·,39.4*,-1.9
CC(C)CC#Cc1ccc2c(c1)O[C@H](CN(C)C(=O)NC1CCCC1)[C@H](C)CN([C@@H](C)CO)S2(=O)=O,·,·,-1.9,4.0
SMILES,UBC9 SUMO inh,NSD2 HMT inh,CASP6 VEID inh,SIRT5 block
C[C@H]1CN([C@@H](C)CO)C(=O)c2cccc(NC(=O)CCCCCC(=O)Nc3ccccc3N)c2O[C@@H]1CN(C)Cc1ccc(-c2ccccc2)cc1,·,·,-0.3,17.1*
O=C1CC(=O)NC(SCC(=O)Nc2ccccc2[N+](=O)[O-])=N1,15.6,·,40.6*,-2.7
Cc1cc(C)n(C(=O)c2ccccc2[N+](=O)[O-])n1,10.4,-3.5,0.4,2.6
COc1ccc2nc(N3C(=O)C(O)=C(C(=O)c4ccco4)C3c3ccc(C)o3)sc2c1 (configuration not stated),·,1.5,33.4,5.4
O=C(Cc1ccccn1)N[C@@H]1CC[C@@H](CC(=O)N2CCCCC2)O[C@@H]1CO,·,·,-2.0,-1.2
COc1ccc(N2CCN(C(=O)CCc3cc(OC)c(OC)c(OC)c3)CC2)cc1,13.6,0.8,-2.5,-7.8
CC(C)N(C(=O)Nc1ccc2nccnc2c1)C(C)C,93.5*,-1.2,·,·
COc1ccccc1N1CCN(CC(=O)Nc2ccc3c(c2)OCCO3)CC1,-3.0,0.0,-1.2,31.3*
O=CC(O)C1OC(=O)C(O)C1O (configuration not stated),·,·,41.3*,0.4
N#Cc1c(/N=C/c2ccc(-c3ccccc3C(=O)O)o2)sc2c1CCCC2,0.9,44.8,56.7*,7.8
C[C@H]1CN([C@@H](C)CO)C(=O)Cc2cc(NC(=O)Nc3ccc(C(F)(F)F)cc3)ccc2O[C@H]1CN(C)C(=O)NC1CCCCC1,·,·,6.3,0.6
COc1cc(/C=C/C(=O)O)cc(S(=O)(=O)Nc2cc(Cl)c(Cl)cc2Cl)c1OC,25.2,1.5,0.4,17.3*
C[C@@H]1CN([C@H](C)CO)C(=O)c2cccc(NC(=O)Nc3ccccc3)c2O[C@@H]1CN(C)C(=O)Nc1ccc2c(c1)OCO2,·,·,0.4,-8.2
CON(C)C(=O)CC(CN(Cc1ccccc1)C(=O)OC(C)(C)C)c1ccc(Cl)cc1 (configuration not stated),·,·,0.1,-4.2
COc1ccc(NC(=O)Nc2ccc3c(c2)C(=O)N([C@@H](C)CO)C[C@@H](C)[C@@H](CN(C)Cc2ccc(C(F)(F)F)cc2)O3)cc1,·,·,0.2,19.8*
O=C(O)CN1C(=O)/C(=C\c2cccc(OCc3ccc(Cl)cc3)c2)SC1=S,27.6,22.0,27.9,9.3
Cc1c(CCC(=O)O)c(=O)oc2c(C)c(OCc3cc4c(cc3Cl)OCO4)ccc12,12.2,-2.9,42.7*,6.0
O=C1NC(=S)NC1=Cc1ccco1,·,·,43.9*,3.6
C[C@H](CO)N1C[C@H](C)[C@@H](CN(C)Cc2ccc(C(=O)O)cc2)Oc2ccc(NS(=O)(=O)c3ccc(Cl)cc3)cc2C1=O,·,·,2.0,23.7*
CN(C)C(=O)c1ccc(-c2ccc([C@@H]3[C@H](CO)N4CCCCN(Cc5cncnc5)C[C@@H]34)cc2)cc1,·,·,-20.6,0.4
O=C1Cc2ccccc2N1c1c(Cl)cccc1Cl,-10.1,-0.6,·,·
O=C(CN1C(=O)S/C(=C\c2ccccc2)C1=O)NNC(=O)c1ccccc1O,·,17.7,·,·
NC(=O)c1ccc(-c2c(-c3ccccc3)sc3ccccc23)cc1,·,·,-0.5,29.3*
COc1ccc([C@H]2CC(=O)C[C@@H](CCn3cc(-c4cccnc4)nn3)O2)cc1,·,·,-40.1,33.3*
COc1ccc(S(=O)(=O)Nc2ccc3c(c2)C(=O)N([C@H](C)CO)C[C@@H](C)[C@H](CN(C)Cc2ccncc2)O3)cc1,·,·,2.7,-8.6
